Test results as given in PubChem BioAssay AID463173 (ICCB-Longwood Screening Facility, Harvard Medical School, 2010).
The campaign covered roughly 52,000 compounds. About 4,300 (8.3%) were called active. For the sample, actives were picked, then their nearest neighbours and some compounds at random. A number with no mark means an inactive call. Cut-off read from the data, not from the text of the source: active = survival mostly below about 52% (no sharp cut-off); inactive = mostly above about 56%.

System: DeltatarO mutant
Assay: S. aureus survival, RN4220 and DeltatarO strains – OD600, teichoic acid synthesis inhibitors, primary screen (AID 463173)
Conditions: S. aureus RN4220 wild type/DeltatarO growth, OD600, 18 h, active compounds read low, screened at 18.75 µg/mL (by protocol)

Structure (SMILES) | survival
Cc1ccccc1-c1nc(NC(=O)CSc2ncnc3sc4c(c23)CCCC4)ns1 | 92%
O=c1c2ccccc2n(Cc2c(F)cccc2Cl)c(=O)n1CCc1ccccc1 | 85%
CC(C)Oc1ccc(CNC(=O)CCn2c(=O)c3cccn3c3ccc(F)cc32)cc1 | 48%
CC1CCc2c(sc(NC(=O)c3cc4nc(-c5ccc(Cl)cc5)cc(C(F)(F)F)n4n3)c2C#N)C1 (configuration not stated) | 91%
CCC(O)c1nc2ccccc2n1Cc1cccc(Cl)c1 (configuration not stated) | 83%
CCC1CN(S(=O)(=O)c2cc(-c3cc(C)no3)ccc2OC)c2cc(C)ccc2O1 (configuration not stated) | 109%
O=C(Cn1cc(C(=O)c2ccco2)c2ccccc21)Nc1ccc(Br)cc1 | 88%
Cc1ccc(S(=O)(=O)Nc2nc3n(n2)C(c2ccccc2Cl)C=C(c2ccccc2)N3)cc1 (configuration not stated) | 37% (active)
Cc1cc(C)c2sc(NC(=O)c3ccc(S(=O)(=O)N4CCOCC4)cc3)nc2c1 | 101%
COc1ccc(-c2[nH]c(-c3ccccc3)nc2SCC(=O)NC2CCCC2)cc1 | 67%
CCC(C)NC(=O)C1CCN(C(=O)c2ccc(-n3ccc4ccccc43)s2)CC1 (configuration not stated) | 81%
CC(=O)c1ccc(OC(=O)c2c(-c3ccccc3Cl)noc2C)cc1 | 94%
Cc1ccccc1Nc1c(-c2ccc(N3CCOCC3)cc2)nc2ccccn12 | 41% (active)
Cc1cccc(OCCCn2c(CCNC(=O)C3CCCCC3)nc3ccccc32)c1 | 37%
CS(=O)(=O)c1ncc(N(Cc2ccco2)Cc2ccco2)c(C(=O)Nc2ccccc2Br)n1 | 53%
COc1ccc(CCn2cc3c(c2-c2ccccc2Br)c(=O)n(C)c(=O)n3C)cc1OC | 67%
CCOc1ccc2nc3c(cc2c1)CN(CCO)C(=Nc1cccc(OC)c1)S3 | 47% (active)
CCc1ccc2oc(-c3ccc(NC(=O)c4cc(OC)c(OC)c(OC)c4)cc3)nc2c1 | 57%
CCCCc1nn2c(=O)cc(COC(=O)c3ccc(NC(=O)C4CCCCC4)cc3)nc2s1 | 91%
COc1cc(NC(=O)C2CCN(c3nc4ccccc4nc3C(F)(F)F)CC2)cc(OC)c1 | 101%
NNC(=O)CNC(=O)c1cccs1 | 79%
COc1cc(C(CC(=O)Nc2ncccc2C)N2Cc3ccccc3C2=O)cc(OC)c1OC (configuration not stated) | 79%
O=C(C1CCN(S(=O)(=O)c2ccc3c(c2)OCCO3)CC1)N1CCN(c2nc3ccccc3s2)CC1 | 109%
CC(C)C(OC(=O)c1cc2occc2n1C(C)C)C(=O)NCC1CCCO1 (configuration not stated) | 67%
Cc1ccc(Cn2cccc(NC(=O)c3ccncc3)c2=O)cc1 | 101%

Structure (SMILES) | survival
Nc1ncc(Cc2ccccc2)s1 | 75%
CCOc1ccc(NC(=O)c2oc3ccccc3c2NC(=O)C2CCCCC2)cc1 | 103%
Cc1ccc(NC(=O)C(C)Sc2n[nH]c(-c3ccccc3O)n2)cc1 (configuration not stated) | 23% (active)
CCc1ccccc1N(CC)C(=O)c1c(C)oc2ncnc(N3CCOCC3)c12 | 96%
CCOc1ccc(C(=O)Nc2ccc(C(=O)OCc3cc(=O)n4c(C)csc4n3)cc2)cc1 | 88%
CC(C)(C)C(=O)Nc1ccc(-c2nc3ccc(NC(=O)C(C)(C)C)cc3[nH]2)cc1 | 105%
Cc1ccc(-c2cc(C(F)(F)F)n3nc(C(=O)Nc4ccc(Cl)cc4Cl)cc3n2)cc1 | 81%
COC(=O)c1cc(-c2cocc2C=C(C#N)C#N)ccc1Cl | 84%
CCC1CN(C(=O)N2CCC(C(=O)N3CCN(c4cc(C)ccc4C)CC3)CC2)c2ccccc2O1 (configuration not stated) | 36% (active)
Cc1ccc2occ(CC(=O)Nc3ccc(S(=O)(=O)N4CCC(C)CC4)cc3)c2c1 | 55% (active)
CC1CCC(NC(=O)c2cc3c(Cl)nc4ccccc4c3s2)CC1 (configuration not stated) | 87%
CN(C)S(=O)(=O)c1ccc(NC(=O)CNCc2ccco2)cc1 | 97%
COc1cc(C(Nc2ccc(S(=O)(=O)NCC3CCCO3)cc2)C(=O)NC(C)(C)C)cc(OC)c1OC (configuration not stated) | 109%
O=C(NCc1ccccc1Cl)c1cc2c(s1)-c1ccccc1SC2 | 65%
COCC(=O)Nc1nc(-c2ccccc2)cs1 | 112%
CCCN1C(C(=O)c2ccccc2)=C(OC(=O)COc2ccccc2)c2ccccc2S1(=O)=O | 49%
Cc1ccc(-c2noc(CNC(=O)c3ccccc3)n2)cc1 | 63%
Cc1ccc(S(=O)(=O)c2nnn(CC(=O)Nc3ccccc3C)c2N)cc1C | 91%
O=C(NCCCN1CCOCC1)C1CC(c2ccccc2O)=NO1 (configuration not stated) | 97%
CCOC(=O)c1ccc(NC(=O)CSc2nc3ccccc3c(=O)n2CCNC(C)=O)cc1 | 91%
Cc1noc(Cn2c(=O)c3cc4c(cc3n(CC(=O)Nc3ccccc3F)c2=O)OCO4)n1 | 77%
CS(=O)(=O)N1CCc2cc(C(=O)Nc3ccc(Cl)c(C(F)(F)F)c3)ccc21 | 33% (active)
O=C(NCCc1ccc(Cl)cc1)c1ccc2c(c1)N(Cc1ccc(Cl)cc1)C(=O)CS2 | 50%
Cc1ccc(-c2cc(C(F)(F)F)c(C#N)c(SCC(=O)O)n2)cc1 | 66%
COC(=O)c1cc(S(=O)(=O)N2CCN(c3ccc(F)cc3)CC2)cn1C | -5% (active)

Structure (SMILES) | survival
c1ccc(N2CCN(Cc3cccn3-c3nnc(N4CCN(C5CCCCC5)CC4)s3)CC2)cc1 | 76%
COc1cccc(-c2noc(CCCC(=O)NCc3ccco3)n2)c1 | 109%
CCOC(=O)/C(C#N)=C\C1=C(N2CCCC2)CC(C)(C)OC1 | 91%
CCCCc1ccc(NC(=O)CSc2nc3ccccc3nc2N2CCCCC2)cc1 | 30% (active)
CCC1CN(C(=O)Nc2cc(C)ccc2OC)c2cc(Cl)ccc2O1 (configuration not stated) | 44% (active)
O=C(CSc1nnnn1Cc1ccccc1)NCCc1ccccc1 | 89%
Cc1cc(C)cc(NC(=O)C2CCCN2S(=O)(=O)c2ccc3c(c2)CCCC(=O)N3)c1 (configuration not stated) | 83%
Cc1nn(C)c2c1c(C(F)(F)F)cc(=O)n2CC(=O)NCc1ccc(OC(C)C)cc1 | 90%
CCOC(=O)c1oc2c(c1C)/C(=N/OC(=O)c1ccccc1Cl)CCC2 | 69%
O=C(CSc1ccc2ccccc2n1)Nc1nsc(-c2ccc(Cl)cc2)n1 | 57%
Nc1no[n+]([O-])c1C(=O)NCCO | 65%
CCCSc1nnc2c(n1)OC(c1cccs1)Nc1ccc(Br)cc1-2 (configuration not stated) | 30% (active)
Cc1ccc(SCC(=O)Nc2ccc3oc(-c4ccccc4C)nc3c2)cc1 | 50%
Cc1ccc(Cl)cc1N1CCN(CCCNC(=O)c2nnc(Cc3cccc(Cl)c3)o2)CC1 | 25% (active)
COc1ccccc1CNC(=O)CCS(=O)(=O)c1ccc2c(c1)CC(C)N2C(=O)C1CC1 (configuration not stated) | 8% (active)
COc1ccc(C2CC(=O)c3cc(-c4nc(-c5ccc(Cl)cc5)cs4)c(=O)[nH]c3C2)cc1OC (configuration not stated) | 59%
O=c1[nH]nc(SC(F)(F)C(F)(F)C(F)(F)F)c(=O)[nH]1 | 37% (active)
CCc1ccc(-n2c(=O)c3ccccc3n(CC(=O)NCCc3ccc(OC)c(OC)c3)c2=O)cc1 | 91%
CCN(CC)S(=O)(=O)c1ccc2c(c1)N(CC(=O)NCCCN1CCN(c3cc(Cl)ccc3C)CC1)C(=O)CO2 | 53%
CN(C)c1ccc(CNC(=O)CN2CCSc3ccc(S(=O)(=O)N(C)C)cc32)cc1 | 66%
CCOC(=O)c1ccc(NC(=O)CC2Nc3ccccc3NC2=O)cc1 (configuration not stated) | 62%
CC1=C(c2ccc(C)c(C)c2)S(=O)(=O)N=C1N1CCC(C(=O)NCc2ccccc2C)CC1 | 76%
CCCCOc1ccc(C(=O)NCCc2csc3nc(-c4ccccc4F)nn23)cc1 | 84%
CC1CCN(S(=O)(=O)c2ccc3c(c2)N(CC(=O)NC(C)C)C(=O)CO3)CC1 | 76%
Cc1ccc(C2CCN(C(=O)c3cnn(-c4ccc(C)c(C)c4)c3C3CCN(C(=O)OC(C)(C)C)CC3)C2)cc1 (configuration not stated) | 90%

Structure (SMILES) | survival
CCc1nnc(NC(=O)c2c(O)c3ccccc3n(C)c2=O)s1 | -1% (active)
COc1ccc(Cl)cc1NC(=O)CCS(=O)(=O)c1nc(-c2cccs2)cc(C(F)(F)F)n1 | 63%
O=C(c1cccc(Cl)c1)n1nc(-c2cccnc2)nc1NCc1ccccc1 | 53%
Cc1ccc(Cl)cc1-n1c(CCC(=O)O)ccc1-c1cccs1 | 38% (active)
COc1cccc(N2CC(NC(=O)c3ccco3)CC2=O)c1 (configuration not stated) | 37% (active)
Cc1ccc(N2CCN(c3nc4c(S(=O)(=O)c5ccc(C)c(C)c5)nnn4c4ccccc34)CC2)c(C)c1 | 82%
O=C(Cc1ccccc1)N(Cc1cccnc1)c1nc2ccc(Cl)cc2s1 | 72%
COCCNC(=O)C1CCN(S(=O)(=O)c2ccc3c(c2)CCCN3C(C)=O)CC1 | 85%
CC1OC(Nc2ccc(OC(F)(F)F)cc2)C(O)C(O)C1O (configuration not stated) | 84%
O=C(Cn1cc(SCc2c(F)cccc2Cl)c2ccccc21)N1CCCC1 | 74%
COc1ccc(N2CCN(C(=O)CSc3c4c(nc5ccc(Cl)cc35)CCCC4)CC2)cc1 | 35% (active)
Cc1c(C(=O)NCc2ccccc2)sc2nc3n(c(=O)c12)CCCCC3 | 56%
CCN(CC)CCN(C(=O)c1ccco1)c1nc2ccc(Cl)cc2s1 | 66%
CCOC(=O)c1c(-c2ccccc2)oc2ccc(NS(=O)(=O)c3ccc(OC)cc3)cc12 | 60%
CCOC(=O)c1ccccc1NC(=O)CSc1nc2ccncc2[nH]1 | 85%
COc1cc2c(C(=O)N(C)c3cc(Cl)ccc3OC)cn(CC(C)C)c(=O)c2cc1OC | 48% (active)
COC(=O)c1cc2oc(C)cc2n1CC(=O)Nc1cc(Cl)ccc1OC | 77%
Cc1ccc(NC(=O)C2CCCN(c3ncnc4c3nc3n4CCCCC3)C2)c(Br)c1 (configuration not stated) | 87%
CCOc1ccc(CNC(=O)CSc2nnc(C)c3c(C)n(-c4ccc(Cl)cc4)nc23)cc1 | 91%
COc1ccc(-c2cn3c(c2C)-c2ccc(C)n2CC3)cc1 | 91%
CCN1CCOC(=O)C1CC(=O)Nc1cc(C)cc(C)c1 (configuration not stated) | 142%
CCOc1ccc(NC(=O)CN2C(=O)COc3ccc(S(=O)(=O)NC4CCCC4)cc32)cc1 | 73%
